Assay results: PubChem BioAssay
Activity calls are given as the source filed them.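 The calls were made as follows, unless noted: active = fluorescence slope after compound addition differing from the mean of all tested samples at 99.7% confidence, mostly higher but some lower; inactive = the rest.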

Columns and labels:
[1] = inhibitors of TNFa-induced NFkB p65 translocation, primary screen, imaging, HUVEC, MLSMR starter and 10KST1 sets (AID 438;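 active = inhibition above 20% together with a positive visual image hit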;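 also: compound added about 3h40 before a 20 min TNFalpha stimulation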;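 as to inhibition: signal is the nuclear over cytoplasmic p65 intensity ratio per well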); conditions: HUVEC TNFa-induced p65 nuclear translocation; cell count: measured here: nuclei count (cytotoxicity indicator), at 2.08 µM; inhibition: at 2 µM, stronger effect = higher value, 0% TNFa-plus-vehicle, 100% no-TNFa wells
[2] = inhibitors of mutant huntingtin aggregation, primary screen, imaging, exon1htt(103Q)mCFP cells, high-content imaging (AID 483;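 active = visual image review flags a hit and inhibition of aggregation exceeds 20%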;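 also: compound exposure lasted 3 days before fixation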;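 as to nuclei count: percent of the per-plate median nuclei count of sample wells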); conditions: exon1htt(103Q)mCFP cell line, aggregate imaging, at 2 µM; inhibition of aggregation: stronger effect = higher value; nuclei count: measured here: cell count, toxicity
[3] = inhibitors of E-selectin induction by TNFa, primary screen, imaging, HUVEC, immunofluorescence, MLSMR starter and 10KST1 sets (AID 487;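 active = visually confirmed hit in the image check and inhibition above 20%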;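 as to inhibition: signal is fraction of cell area covered by stained E-selectin grains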;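 as to nuclei count: 100% = median nuclei count of all wells on the same plate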); conditions: HUVEC TNFalpha-induced E-selectin immunofluorescence imaging, at 2 µM; inhibition: stronger effect = higher value; nuclei count: measured here: cell number, toxicity
[4] = DUSP6 inhibitors restoring Erk phosphorylation by chemical complementation, primary imaging in DUSP6-transfected HeLa (AID 609;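 active = compounds giving at least 50% inhibition in the cell-based MKP-3 phosphatase rescue imaging test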;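 as to inhibition: phospho-Erk level distribution per well compared with pooled transfected vehicle control wells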); conditions: HeLa MKP-3 transfected, phospho-Erk imaging KS statistic, at 10 µM, cells stimulated with TPA for 15 min
[5] = target: Dual specificity protein phosphatase 6 (Homo sapiens) (UniProt Q16828); test: as above; conditions: HeLa MKP-3 transfected, phospho-Erk imaging KS statistic; at 10 µM; stronger effect = higher value; cells stimulated with TPA for 15 min
[6] = target: Voltage-gated potassium channel subunit beta-2 (Rattus norvegicus) (UniProt P62483); test: KvBeta enzyme negative modulators, primary screen, biochemical, NADPH fluorescence (AID 622;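 active = fluorescence slope higher than the sample average by over 3 SD, cut at about -0.22 in these data, passing the limit was not always enough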;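 also: slope of raw intensity against log time taken from 70 to 1610 s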); conditions: recombinant KvBeta, 4-cyanobenzaldehyde reduction, at 10 µM, stronger effect = higher value
[7] = target: Voltage-gated potassium channel subunit beta-2 (Rattus norvegicus) (UniProt P62483); test: KvBeta positive modulators, primary screen, biochemical, NADPH fluorescence (AID 623;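 active = NADPH fluorescence slope more negative than the mean of all samples by about 3 SD, 99.7% confidence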;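 also: fluorescence intensity change per second fitted from 20 to 320 s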); conditions: Recombinant KvBeta, NADPH fluorescence decrease slope, 10 min; at 10 µM; stronger effect = lower value
[8] = target: Alpha-2C adrenergic receptor (Homo sapiens) (UniProt P18825); test: modulators of alpha2C/GIRK thallium flux, primary screen, cell-based, HEK293 alpha2C/GIRK1/2 (AID 624;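 active = fluorescence slope after compound addition differing from the mean of all screened samples at 99.7% confidence, in either direction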;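 also: slope of fluorescence ratio to pre-addition baseline per second over 15 to 24 s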); conditions: thallium flux BTC fluorescence, at 10 µM, actives lie on both sides
[9] = target: Muscarinic acetylcholine receptor M4 (Homo sapiens) (UniProt P08173); test: compounds altering M4/GIRK thallium flux, either direction, primary screen, M4 allosteric agonist project, cell-based, HEK293 M4/GIRK, BTC-AM (AID 625); conditions: at 10 µM, actives lie on both sides;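 also: thallium influx through GIRK channels coupled to M4 in HEK293 cells with BTC-AM dye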
[10] = inhibitors of larval lipid processing in zebrafish, primary screen, whole organism, PED6 fluorescence, gall bladder and intestine (AID 686;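 active = a full or partial loss of lipid-probe fluorescence in the fish gall bladder, intestine or both, judged by eye; inactive = no fluorescence loss, or compound toxic to the fish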;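 also: larvae 5 to 7 days old with five fish per well; signal comes from phospholipase A2 cleavage of quenched PED6 carried via bile; overnight exposure to compound and PED6 before scoring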); conditions: Zebrafish larvae PED6 lipid processing, fluorescence scoring; screened at 20 µM (by protocol)
[11] = inhibitors of Chlamydomonas gravitaxis, primary screen, whole organism, Chlamydomonas reinhardtii, WT vs cilia-less mutant, absorbance, 96-well (AID 463189;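 active = inhibition at or above 50% relative to wild type and mutant plate controls; inactive = inhibition below 50%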;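 also: 0% = wild type cc124 cells in DMSO and 100% = ciliumless bld1 mutant cells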); conditions: OD600 absorbance, 2 days, at 10 µM, stronger effect = higher value
[12] = inhibitors of Sendai virus-induced IRF3 signaling, primary screen, TLR/RLR signaling modifier project, cell-based, Sendai virus stimulus, luciferase, 10K MLSCN set (AID 602276;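 active = inhibition at or above 50% at 10 µM; inactive = inhibition below 50%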;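 also: firefly luciferase from ISG56 promoter only with Renilla not read in this screen; 0% = Sendai virus plus DMSO and 100% = medium plus DMSO without virus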); conditions: HEK293 RL24 IRF3 luciferase reporter, at 10 µM, stronger effect = higher value
[13] = inhibitors of poly I:C-induced TLR3 signaling, primary screen, cell-based, poly I:C stimulus, luciferase, 10K MLSCN set (AID 602277;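 active = inhibition of the reporter signal at or above 50%; inactive = inhibition below 50%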); conditions: HEK293-TLR3 RL24 IRF3 luciferase reporter, at 10 µM, stronger effect = higher value
[14] = measured here: cell density z-score
[15] = measured here: nuclear c-Myc green intensity z-score
[16] = measured here: nuclear pErk red intensity z-score, stronger effect = higher value

Voltage-gated potassium channel subunit beta-2 (Rattus norvegicus), sequence (P62483 whole entry, looked up): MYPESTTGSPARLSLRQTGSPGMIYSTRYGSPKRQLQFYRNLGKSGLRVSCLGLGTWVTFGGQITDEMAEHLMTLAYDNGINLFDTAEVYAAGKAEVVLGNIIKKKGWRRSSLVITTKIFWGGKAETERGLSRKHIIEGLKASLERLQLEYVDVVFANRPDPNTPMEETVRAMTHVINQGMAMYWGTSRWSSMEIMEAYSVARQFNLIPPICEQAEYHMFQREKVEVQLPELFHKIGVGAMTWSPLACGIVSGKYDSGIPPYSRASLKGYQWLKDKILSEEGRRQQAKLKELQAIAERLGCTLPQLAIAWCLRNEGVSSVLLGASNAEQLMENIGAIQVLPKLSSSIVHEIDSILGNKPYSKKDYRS
Alpha-2C adrenergic receptor (Homo sapiens), sequence (P18825 whole entry, looked up): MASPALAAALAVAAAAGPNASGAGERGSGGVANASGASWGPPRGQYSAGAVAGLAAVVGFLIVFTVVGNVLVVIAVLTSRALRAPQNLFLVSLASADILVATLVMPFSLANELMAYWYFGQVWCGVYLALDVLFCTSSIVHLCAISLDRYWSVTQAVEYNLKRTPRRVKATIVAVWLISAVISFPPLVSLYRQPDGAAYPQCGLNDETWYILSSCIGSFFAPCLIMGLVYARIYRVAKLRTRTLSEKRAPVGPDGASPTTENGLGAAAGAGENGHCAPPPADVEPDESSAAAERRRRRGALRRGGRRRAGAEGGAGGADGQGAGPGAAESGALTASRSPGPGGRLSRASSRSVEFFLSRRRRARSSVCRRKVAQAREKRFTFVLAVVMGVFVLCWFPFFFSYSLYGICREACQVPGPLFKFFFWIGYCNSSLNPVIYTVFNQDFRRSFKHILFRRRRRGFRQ
Dual specificity protein phosphatase 6 (Homo sapiens), sequence (Q16828 whole entry, looked up): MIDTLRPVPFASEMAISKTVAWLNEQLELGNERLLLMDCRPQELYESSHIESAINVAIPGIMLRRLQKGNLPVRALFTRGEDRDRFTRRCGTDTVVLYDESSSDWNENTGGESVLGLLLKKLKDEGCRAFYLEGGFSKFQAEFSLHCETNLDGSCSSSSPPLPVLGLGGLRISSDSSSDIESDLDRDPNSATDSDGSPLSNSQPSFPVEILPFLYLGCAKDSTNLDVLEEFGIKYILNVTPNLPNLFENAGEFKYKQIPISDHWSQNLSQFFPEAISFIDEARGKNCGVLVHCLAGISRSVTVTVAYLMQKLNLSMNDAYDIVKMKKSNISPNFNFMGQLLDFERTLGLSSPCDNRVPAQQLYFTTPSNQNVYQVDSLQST
Muscarinic acetylcholine receptor M4 (Homo sapiens), sequence (P08173 whole entry, looked up): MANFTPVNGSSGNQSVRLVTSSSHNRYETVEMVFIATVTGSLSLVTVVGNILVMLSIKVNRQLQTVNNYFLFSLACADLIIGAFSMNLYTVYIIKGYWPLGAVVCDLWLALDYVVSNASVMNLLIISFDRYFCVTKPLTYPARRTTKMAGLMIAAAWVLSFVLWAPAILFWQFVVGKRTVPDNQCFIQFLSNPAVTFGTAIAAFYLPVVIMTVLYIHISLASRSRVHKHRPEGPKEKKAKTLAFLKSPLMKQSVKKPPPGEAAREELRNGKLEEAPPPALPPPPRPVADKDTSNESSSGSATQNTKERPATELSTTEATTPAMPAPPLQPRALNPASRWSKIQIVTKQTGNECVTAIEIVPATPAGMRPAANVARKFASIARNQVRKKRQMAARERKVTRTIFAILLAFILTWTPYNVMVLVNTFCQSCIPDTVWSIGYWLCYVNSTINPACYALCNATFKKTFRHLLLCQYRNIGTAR

| Structure (SMILES) | cell count [1] | inhibition [1] | inhibition of aggregation [2] | nuclei count [2] [%] | inhibition [3] | nuclei count [3] [%] | z-score [4, 14] | z-score [4, 15] | z-score [4, 16] | inhibition [5] | fluorescence slope [6] | NADPH fluorescence slope [7] | slope [8] | fluorescence slope [9] | outcome [10] | inhibition [11] | inhibition [12] | inhibition [13] |
| --- | --- | --- | --- | --- | --- | --- | --- | --- | --- | --- | --- | --- | --- | --- | --- | --- | --- | --- |
| COC(=O)c1cc(Br)c(=O)n(-c2nccs2)c1 | 750 | -4.2% (inactive) | -14.3% (inactive) | 102 | -134% (inactive) | 142 | -1.41 | 0.813 | -2.4 | 38.2% (inactive) | -0.421 (inactive) | -5.6e-05 (inactive) | 0.00443 (inactive) | 0.00469 (inactive) | inactive | 6.75% (inactive) | -0.165% (inactive) | 1.38% (inactive) |
| COC(=O)c1ccccc1NC(=O)CSc1nnc(-c2ccncc2)o1 | 372 | -9.3% (inactive) | 3.1% (inactive) | 99.2 | -75.9% (inactive) | 128 | 0.433 | -0.668 | -1.26 | 3.42% (inactive) | -0.471 (inactive) | -4.2e-05 (inactive) | 0.00552 (inactive) | 0.00541 (inactive) | inactive | 4.81% (inactive) | 5.8% (inactive) | 19.8% (inactive) |
| CN(C)C(CN1C(=O)C2CC=CCC2C1=O)c1cn(C)c2ccccc12 (stereo unspecified) | 665 | 2.5% (inactive) | 12.2% (inactive) | 99.9 | -48.8% (inactive) | 124 | -1.61 | 2.35 | 0.886 | -3.95% (inactive) | -0.474 (inactive) | -2.6e-05 (inactive) | 0.00544 (inactive) | 0.00462 (inactive) | inactive | -7.45% (inactive) | 24.3% (inactive) | 46.8% (inactive) |
| CCOC(=O)c1ccc(N2C(=O)CC(Sc3nnc(C)s3)C2=O)cc1 (stereo unspecified) | 627 | -1.6% (inactive) | -10.1% (inactive) | 98 | -62.1% (inactive) | 104 | 0.196 | -1.44 | -0.8 | -5.81% (inactive) | -0.471 (inactive) | -1.4e-05 (inactive) | 0.0059 (inactive) | 0.00572 (inactive) | inactive | 30.9% (inactive) | 1.68% (inactive) | 7% (inactive) |
| Cc1ccc(-c2nnc(-c3cccc(Br)c3)o2)cc1 | 512 | -1.8% (inactive) | -23.2% (inactive) | 96.1 | -41.7% (inactive) | 126 | 0.516 | 0.261 | 0.911 | -15.1% (inactive) | -0.487 (inactive) | -9.8e-05 (inactive) | 0.00623 (inactive) | 0.00652 (inactive) | inactive | 8.63% (inactive) | -18% (inactive) | -64% (inactive) |
| Cc1cc(NCC2CCCO2)n2c(nc3ccccc32)c1C#N (stereo unspecified) | 481 | -3.7% (inactive) | 16.3% (inactive) | 95.7 | -9.7% (inactive) | 113 | -1.71 | 1 | 0.144 | 1.48% (inactive) | -0.356 (inactive) | -1.1e-05 (inactive) | 0.00569 (inactive) | 0.00588 (inactive) | inactive | -17.8% (inactive) | 16.8% (inactive) | 15.3% (inactive) |
| C/C(=N\O)C(=O)NCCCNCCCN(C)C | 609 | -2.7% (inactive) | -14.3% (inactive) | 109 | -42% (inactive) | 115 | -1.26 | 0.664 | -0.264 | -3.95% (inactive) | -0.495 (inactive) | -5.8e-05 (inactive) | 0.0053 (inactive) | 0.00686 (inactive) | inactive | -5.12% (inactive) | 15.3% (inactive) | 20.9% (inactive) |
